Source: PubChem BioAssay (EPA / NIEHS)
Several values for one entry are separate records, joined by “and”; a condition that tells them apart may be missing. Equal entries are not always repeated. Some compounds were tested as several samples or in several runs, with calls that do not always agree. Activity calls are given as the source filed them. The calls were made as follows: active = hit-call score of the fitted dose curve at least 0.9, where 1 is the maximum; inactive = score below 0.9.

Assays:
[1] = ATG_E_Box_CIS: Attagene CIS-FACTORIAL HepG2 Assay for human Enhancer Box (E-box) (AID 2282936); settings: HepG2 E-box cis-reporter transcription, actives raise or lower the signal
How it was run: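 In this cell-based setup, HepG2 cells bearing transfected promoter-driven reporter units were exposed to chemicals for 24 h; reporter transcripts were amplified, 6-FAM-labelled, cut with HpaI and sized by capillary electrophoresis.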

[2] = ATG_M_61_CIS: Attagene CIS-FACTORIAL HepG2 Assay for M61 Transcription Factor (Internal Marker) (AID 2282937); settings: HepG2 Attagene CIS-FACTORIAL M61 internal marker reporter; actives raise or lower the signal
How it was run: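 Using transiently transfected HepG2 liver cells, reporter transcript levels were assessed 24 h post-dosing by RT-PCR and capillary electrophoresis. Changes in either direction were fitted relative to DMSO controls.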

[3] = ATG_EGR_CIS: Attagene CIS-FACTORIAL HepG2 Assay for human Early Growth Response 1 (EGR1) (AID 2282938); settings: HepG2 Attagene CIS-FACTORIAL EGR reporter mRNA; actives raise or lower the signal
How it was run: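 Fluorescent capillary-electrophoresis signal of reporter cDNA fragments serves as read-out. HepG2 cells bear transiently transfected cis-promoter reporter units and are exposed 24 h; gain- or loss-of-signal is fitted against DMSO.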

[4] = ATG_M_19_CIS: Attagene CIS-FACTORIAL HepG2 Assay for M19 Transcription Factor (Internal Marker) (AID 2282939); settings: HepG2 Attagene CIS-FACTORIAL M19 internal marker reporter; actives raise or lower the signal
How it was run: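 Background-control endpoint from a multiplexed HepG2 reporter panel. Cells carrying cis-regulated reporter constructs are treated 24 h, then reporter transcripts are amplified, fluorescently labelled and sized by capillary electrophoresis. DMSO defines baseline.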

[5] = ATG_ERE_CIS: Attagene CIS-FACTORIAL HepG2 Assay for Estrogen Response Element (ERE) (AID 2282940); settings: HepG2 ERE cis-reporter, Attagene RNA transcript; actives raise or lower the signal
How it was run: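 Cells used were human hepatoma HepG2, transfected with multiple reporter transcription units under cis-regulatory promoters. Reporter mRNA, read 24 h post-dosing via fluorescent RT-PCR products on capillary electrophoresis, was fitted bidirectionally relative to DMSO.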

[6] = ATG_Ets_CIS: Attagene CIS-FACTORIAL HepG2 Assay for human Erythroblast Transformation Specific (ETS) (AID 2282941); settings: HepG2 ETS cis-reporter transcription, actives raise or lower the signal
How it was run: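 Cis-regulated reporter mRNA induction in HepG2 (transient transfection), 24 h exposure, RT-PCR plus capillary electrophoresis detection; DMSO serves as negative control and baseline.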

[7] = ATG_GATA_CIS: Attagene CIS-FACTORIAL HepG2 Assay for human GATA Binding Protein (AID 2282944); settings: HepG2 GATA cis-element reporter, Attagene multiplex mRNA; actives raise or lower the signal
How it was run: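 Endogenous transcription factor activity was captured through cis-promoter-driven reporters in transfected HepG2 cells. After 24 h exposure, reporter transcripts were quantified by RT-PCR with fluorescent capillary electrophoresis, and responses fitted both directions against DMSO.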

[8] = target: Hepatocyte nuclear factor 3-beta (Homo sapiens) (UniProt Q9Y261); test: ATG_FoxA2_CIS: Attagene CIS-FACTORIAL HepG2 Assay for human Forkhead box A2 (FOXA2) (AID 2282942); settings: HepG2 cis-reporter transcription factor activity, 24 h; actives raise or lower the signal
Sequence of Hepatocyte nuclear factor 3-beta (Homo sapiens) (Q9Y261 whole entry, looked up, the tested form may be a part): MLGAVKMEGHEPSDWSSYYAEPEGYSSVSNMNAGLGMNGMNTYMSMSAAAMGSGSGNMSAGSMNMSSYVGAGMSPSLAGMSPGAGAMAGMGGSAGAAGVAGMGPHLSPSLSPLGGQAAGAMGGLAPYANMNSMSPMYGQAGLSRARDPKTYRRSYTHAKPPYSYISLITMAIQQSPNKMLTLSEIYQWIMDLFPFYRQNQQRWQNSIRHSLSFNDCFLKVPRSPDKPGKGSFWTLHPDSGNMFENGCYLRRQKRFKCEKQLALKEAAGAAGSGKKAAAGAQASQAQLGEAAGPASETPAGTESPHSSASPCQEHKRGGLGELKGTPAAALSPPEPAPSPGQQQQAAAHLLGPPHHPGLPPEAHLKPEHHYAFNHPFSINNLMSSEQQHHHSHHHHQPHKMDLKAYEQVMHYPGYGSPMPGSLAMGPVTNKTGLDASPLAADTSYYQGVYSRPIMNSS
How it was run: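 Fluorescence signal of reporter cDNA fragments, separated by capillary electrophoresis, reflects endogenous transcription factor activity in transfected HepG2 after 24 h. Both increases and decreases fitted against DMSO.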

[9] = ATG_GLI_CIS: Attagene CIS-FACTORIAL HepG2 Assay for human Zinc Finger Protein GLI1 (AID 2282945); settings: HepG2, Attagene cis-factorial reporter mRNA, GLI element; actives raise or lower the signal
How it was run: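 Transiently transfected HepG2 cells report endogenous transcription factor activity via cis-element-driven reporter units. After 24 h compound exposure, reporter mRNA was measured by RT-PCR with capillary electrophoresis; bidirectional fitting against DMSO baseline.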

[10] = ATG_FoxO_CIS: Attagene CIS-FACTORIAL HepG2 Assay for human Forkhead box O (FoxO) (AID 2282943); settings: HepG2 Attagene cis-reporter, FoxO element, mRNA; actives raise or lower the signal
How it was run: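 Transfected HepG2 reporter cells exposed to test chemical for 24 h; reporter RNA measured by reverse transcription, PCR and fluorescent capillary electrophoresis; curves fitted for increases and decreases against DMSO.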

Measured: AC50

c1cc2ccc3cccc4ccc(c1)c2c34
inactive: [1] | [2] | [3] | [4] | [5] | [6] | [7]

CCC(C)(c1ccc(O)cc1)c1ccc(O)cc1
inactive: [1] | [2] | [3] | [4] | [8] | [9]
active: [1] 43.5 µM | [3] 48.8 µM | [5] 198 nM [middle of 4 runs] | [9] 60.5 µM

O=C(O)C(F)(F)C(F)(F)C(F)(F)C(F)(F)C(F)(F)F
inactive: [1] | [2] | [3] | [4] | [5] | [6] | [8] | [7] | [9]

O=C(NC(=O)c1c(F)cccc1F)Nc1cc(Cl)c(OC(F)(F)C(F)F)c(Cl)c1
inactive: [1] | [2] | [3] | [4] | [5] | [6] | [10]

NS(=O)(=O)C(F)(F)C(F)(F)C(F)(F)C(F)(F)C(F)(F)C(F)(F)C(F)(F)C(F)(F)F
inactive: [1] | [2] | [3] | [4] | [6] | [8] | [10] | [7] | [9]
active: [1] 240 µM | [3] 52 µM and 40.8 µM | [5] 14.2 µM and 38.2 µM and 5.74 µM | [6] 38.8 µM | [8] 258 µM

O=C(O)C(F)(F)C(F)(F)C(F)(F)C(F)(F)C(F)(F)C(F)(F)C(F)(F)C(F)(F)C(F)(F)F
inactive: [1] | [2] | [3] | [4] | [5] | [8] | [7]
active: [1] 88.6 µM | [3] 42.9 µM and 22.2 µM

CCC(=O)O[C@H]1CC[C@H]2[C@@H]3CCC4=CC(=O)CC[C@]4(C)[C@H]3CC[C@]12C
inactive: [1] | [2] | [4] | [6]
active: [3] 100 µM and 77.1 µM and 129 µM | [5] 9.04 nM and 9.14 nM and 8.84 nM

O=C(NC(=O)c1cc(F)c(F)cc1Cl)Nc1cc(F)ccc1N1CCC(C(=O)O)CC1
inactive: [1] | [2] | [3] | [4] | [5]

Oc1c(Cl)c(Cl)c(Cl)c(Cl)c1Cl
active: [1] 67.8 µM | [3] 29.4 µM and 11.2 µM | [5] 13.4 µM
inactive: [1] | [2] | [3] | [4] | [5] | [7]

O=C(N[C@H]1CN2CCC1CC2)c1cc2ccoc2cn1
inactive: [1] | [2] | [3] | [4] | [5]

CCOCCOC(C)=O
inactive: [1] | [2] | [3] | [4] | [5] | [6] | [7]

CC(C)(c1ccccc1)c1ccc(O)cc1
inactive: [1] | [2] | [3] | [4] | [8]
active: [3] 48.7 µM | [5] 435 nM [middle of 4 runs]

ClC(Cl)=C(c1ccc(Cl)cc1)c1ccc(Cl)cc1
inactive: [1] | [2] | [3] | [4] | [8] | [10]
active: [1] 58.3 µM and 24.8 µM | [4] 129 µM | [5] 14 µM [middle of 4 runs]

ClC1=C(Cl)[C@]2(Cl)[C@@H]3[C@@H]4C[C@@H]([C@H]5O[C@@H]45)[C@@H]3[C@@]1(Cl)C2(Cl)Cl
active: [5] 1.04 µM
inactive: [1] | [2] | [3] | [4] | [6] | [7]

Sc1ccccc1
active: [5] 27.1 µM and 100 µM
inactive: [1] | [2] | [3] | [4]

Cc1ccc(O)c(C)c1
inactive: [1] | [2] | [3] | [4] | [5] | [6] | [10] | [7]

CCCCCCCCCc1ccc(O)cc1
inactive: [1] | [2] | [3] | [4] | [10]
active: [1] 63.2 µM

O=C(O)C(F)(F)C(F)(F)C(F)(F)C(F)(F)C(F)(F)C(F)(F)C(F)(F)C(F)(F)F
active: [3] 150 µM and 50 µM | [5] 39.4 µM and 38.2 µM and 15.2 µM
inactive: [1] | [2] | [3] | [4] | [6] | [9]

N#Cc1ccc(N(CC(N)=O)CC(F)(F)F)cc1C(F)(F)F
active: [3] 25.3 µM
inactive: [1] | [2] | [4] | [5]

O=S(=O)(O)C(F)(F)C(F)(F)C(F)(F)C(F)(F)C(F)(F)C(F)(F)F
active: [5] 100 µM and 150 µM
inactive: [1] | [2] | [3] | [4] | [5] | [10]

CC(C)(O)C(=O)Nc1ccc([N+](=O)[O-])c(C(F)(F)F)c1
inactive: [1] | [2] | [3] | [4] | [5] | [6] | [10] | [9]

Nc1ccc(-c2ccc(N)cc2)cc1
inactive: [1] | [2] | [3] | [4] | [6] | [10] | [7]
active: [5] 33.2 µM

OCC(O)CO
inactive: [1] | [2] | [3] | [4] | [5] | [6] | [7] | [9]
active: [5] 76.6 µM

CC(c1ccc(O)cc1)(c1ccc(O)cc1)c1ccc(O)cc1
inactive: [2] | [4] | [6] | [8] | [9]
active: [1] 14.7 µM | [3] 12.8 µM | [5] 0.0955 µM

CN(C)CCO
inactive: [1] | [2] | [3] | [4] | [5] | [6] | [8]

CC1=C2C[C@H]3[C@@H](CC=C4C[C@@H](O)CC[C@@]43C)[C@@H]2CC[C@]12O[C@@H]1C[C@H](C)CN[C@H]1[C@H]2C
inactive: [1] | [2] | [3] | [4] | [5] | [6] | [7] | [9]
active: [8] 13 µM

Oc1ccc(C(c2ccc(O)cc2)(C(F)(F)F)C(F)(F)F)cc1
active: [3] 11.1 µM and 16.5 µM | [5] 127 nM [middle of 4 runs]
inactive: [1] | [2] | [3] | [4]

CC(C)C(=O)OCC(C)(C)C(OC(=O)C(C)C)C(C)C (centres undefined)
inactive: [1] | [2] | [3] | [4] | [6]
active: [5] 63.6 µM

ClC1=C(Cl)[C@]2(Cl)[C@@H]3[C@@H](Cl)[C@H]4O[C@H]4[C@@H]3C1(Cl)C2(Cl)Cl
inactive: [2] | [5] | [6] | [8]
active: [1] 53 µM | [3] 54.9 µM | [4] 179 µM | [7] 162 µM

CCOP(=S)(OCC)SCSC(C)(C)C
inactive: [1] | [2] | [3] | [4] | [6] | [8] | [10] | [9]
active: [1] 1.86 µM | [5] 29.7 µM and 5.91 µM

O=S(=O)(O)C(F)(F)C(F)(F)C(F)(F)C(F)(F)F
inactive: [1] | [2] | [3] | [4] | [5] | [6] | [10] | [7]

CCCCCCCCCC[N+](C)(C)CCCCCCCCCC
inactive: [2] | [4] | [5] | [6] | [10]
active: [1] 40.8 µM | [3] 6.79 µM | [9] 100 µM

Oc1ccc(Cl)cc1Cl
active: [5] 75.9 µM
inactive: [1] | [2] | [3] | [4] | [6] | [8] | [10] | [7]
